Test results as given in the supplement of paper PMC10849652.
The full data set covers some 7,900 targets. This sample favours those with a hit. About 0.6% of all pairs of compound and target were hits. Values without a mark were called inactive.

What was measured:
Assay in all cases: log2 fold change, soluble protein after heating vs DMSO (PISA); higher = thermal stabilisation; K562 cells, 10 uM, 30 min; active = over 0.2 and 3.5 SD of the protein, either way, in both replicates (recomputed)
[1] = compound: COC1=CC=C(C=C1)CN2C=CC3=C2C=C(C=C3)C(=O)NO
Method in brief: (§1)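 K562 cells at 2×10^6 cells/mL were treated for 30 min with 10 μM compound, and aliquots were heated for 3 min over 48°C-58°C before pooling. Extraction used PBS with 0.5% NP-40 at 4°C, and soluble protein was the supernatant after 21,000xg for 90 min, measured by TMTpro 16plex LC-MS/MS with channel sums equalised. Thermal stability values, relative to control samples and from duplicates, are log2 fold changes.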

[2] = compound: CON(C)C(=O)N1N=C(c2cc(F)ccc2F)S[C@@]1(CCCN)c1ccccc1 [filanesib]
Method in brief: as §1

[3] = compound: CO[C@H]1C[C@@H]2CC[C@@H](C)[C@@](O)(O2)C(=O)C(=O)N2CCCC[C@H]2C(=O)O[C@H]([C@H](C)C[C@@H]2CC[C@H](n3cnnn3)[C@H](OC)C2)CC(=O)[C@H](C)/C=C(\C)[C@@H](O)[C@@H](OC)C(=O)[C@H](C)C[C@H](C)/C=C/C=C/C=C/1C [zotarolimus]
Method in brief: as §1

[4] = compound: COc1cc(C(=O)O)ccc1NC(=O)[C@@H]1N[C@@H](CC(C)(C)C)[C@](C#N)(c2ccc(Cl)cc2F)[C@H]1c1cccc(Cl)c1F [idasanutlin]
Method in brief: as §1

[5] = compound: COc1cc(Nc2ncc3c(n2)-c2ccc(Cl)cc2C(c2c(F)cccc2OC)=NC3)ccc1C(=O)O [alisertib]
Method in brief: as §1

[6] = compound: COc1cc2nc(-c3cc(F)ccc3O)nc(N[C@@H]3CNC[C@H]3C(C)(C)O)c2cc1OC
Method in brief: as §1

[7] = compound: COc1cc2ncnc(Nc3ccc(F)c(Cl)c3)c2cc1OCCCN1CCOCC1 [gefitinib]
Method in brief: as §1

[8] = compound: COc1cccc2cc(-c3nc([C@H]4CC[C@H](C(=O)O)CC4)n4ncnc(N)c34)[nH]c12
Method in brief: as §1

[9] = compound: CS(=O)(=O)CCNCc1ccc(-c2ccc3ncnc(Nc4ccc(OCc5cccc(F)c5)c(Cl)c4)c3c2)o1 [lapatinib]
Method in brief: as §1

[10] = compound: CS(=O)(=O)N1CCN(Cc2cc3nc(-c4cccc5[nH]ncc45)nc(N4CCOCC4)c3s2)CC1 [pictilisib]
Method in brief: as §1

DPP8 (UniProt Q6V1X1)
log2 fold change [1]: -0.089
log2 fold change [2]: 0.048
log2 fold change [3]: 0.028
log2 fold change [4]: -0.112
log2 fold change [5]: -0.01
log2 fold change [6]: 0.041
log2 fold change [7]: 0.042
log2 fold change [8]: 0.037
log2 fold change [9]: -0.077
log2 fold change [10]: 0.022

DAG1 (UniProt Q14118)
log2 fold change [1]: 0.005
log2 fold change [2]: 0.054
log2 fold change [3]: -0.045
log2 fold change [4]: -0.047
log2 fold change [5]: -0.075
log2 fold change [6]: 0.105
log2 fold change [7]: 0.032
log2 fold change [8]: 0.082
log2 fold change [9]: -0.015
log2 fold change [10]: 0.115

EIF2S3 (UniProt P41091)
Sequence of UniProt P41091 (P41091 whole entry, looked up): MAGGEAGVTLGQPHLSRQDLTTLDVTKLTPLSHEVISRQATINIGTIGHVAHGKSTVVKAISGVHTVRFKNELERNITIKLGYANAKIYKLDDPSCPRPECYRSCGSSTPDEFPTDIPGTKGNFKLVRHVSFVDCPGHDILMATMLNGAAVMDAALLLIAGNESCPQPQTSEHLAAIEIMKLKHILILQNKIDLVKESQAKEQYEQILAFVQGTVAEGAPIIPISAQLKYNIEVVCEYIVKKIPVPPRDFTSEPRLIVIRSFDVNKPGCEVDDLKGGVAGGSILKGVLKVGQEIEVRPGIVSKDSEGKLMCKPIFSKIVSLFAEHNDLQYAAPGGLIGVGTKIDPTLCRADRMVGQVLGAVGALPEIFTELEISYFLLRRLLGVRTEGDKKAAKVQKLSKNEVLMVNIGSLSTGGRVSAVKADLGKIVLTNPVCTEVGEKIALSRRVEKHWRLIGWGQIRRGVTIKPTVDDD
log2 fold change [1]: -0.028
log2 fold change [2]: 0.119
log2 fold change [3]: 0
log2 fold change [4]: 0.07
log2 fold change [5]: -0.068
log2 fold change [6]: 0.002
log2 fold change [7]: -0.033
log2 fold change [8]: -0.07
log2 fold change [9]: 0.004
log2 fold change [10]: -0.027

DMAC1 (UniProt Q96GE9)
Sequence of UniProt Q96GE9 (Q96GE9 whole entry, looked up): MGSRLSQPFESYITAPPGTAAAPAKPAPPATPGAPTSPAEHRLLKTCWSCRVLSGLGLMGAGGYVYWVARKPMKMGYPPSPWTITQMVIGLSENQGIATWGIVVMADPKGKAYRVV
log2 fold change [1]: -0.121
log2 fold change [2]: 0.04
log2 fold change [3]: -0.04
log2 fold change [4]: -0.339
log2 fold change [5]: -0.174
log2 fold change [6]: -0.111
log2 fold change [7]: -0.074
log2 fold change [8]: 0.145
log2 fold change [9]: 0.053
log2 fold change [10]: 0.038

DYNC1LI2 (UniProt O43237)
log2 fold change [1]: -0.19
log2 fold change [2]: 0.384
log2 fold change [3]: 0.005
log2 fold change [4]: 0.092
log2 fold change [5]: -0.053
log2 fold change [6]: 0.101
log2 fold change [7]: -0.099
log2 fold change [8]: -0.119
log2 fold change [9]: 0.116
log2 fold change [10]: -0.223

DCAF6 isoform 3 (UniProt Q58WW2)
Sequence of UniProt Q58WW2 (Q58WW2 whole entry, looked up): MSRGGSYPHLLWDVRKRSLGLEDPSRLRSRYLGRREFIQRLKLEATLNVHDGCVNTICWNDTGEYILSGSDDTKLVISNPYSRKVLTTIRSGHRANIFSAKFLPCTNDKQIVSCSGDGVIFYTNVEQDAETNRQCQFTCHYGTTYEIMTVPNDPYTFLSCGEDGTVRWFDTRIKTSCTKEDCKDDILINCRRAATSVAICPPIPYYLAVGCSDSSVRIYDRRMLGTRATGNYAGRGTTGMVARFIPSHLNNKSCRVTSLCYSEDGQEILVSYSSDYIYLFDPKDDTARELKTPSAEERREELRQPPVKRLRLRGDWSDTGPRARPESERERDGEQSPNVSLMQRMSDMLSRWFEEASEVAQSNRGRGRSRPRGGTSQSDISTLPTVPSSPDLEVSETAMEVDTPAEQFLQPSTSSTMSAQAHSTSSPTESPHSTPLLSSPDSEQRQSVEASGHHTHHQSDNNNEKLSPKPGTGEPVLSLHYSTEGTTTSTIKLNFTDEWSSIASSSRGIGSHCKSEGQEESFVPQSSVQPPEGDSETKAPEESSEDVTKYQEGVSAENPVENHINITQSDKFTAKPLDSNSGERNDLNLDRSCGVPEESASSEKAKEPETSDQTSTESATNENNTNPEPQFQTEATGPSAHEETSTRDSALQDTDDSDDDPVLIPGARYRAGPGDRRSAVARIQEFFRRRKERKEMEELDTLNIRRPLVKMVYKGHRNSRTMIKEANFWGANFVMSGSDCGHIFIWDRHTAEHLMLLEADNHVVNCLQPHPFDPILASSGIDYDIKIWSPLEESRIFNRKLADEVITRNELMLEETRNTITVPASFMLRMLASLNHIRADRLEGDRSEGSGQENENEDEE
log2 fold change [1]: -0.007
log2 fold change [2]: -0.017
log2 fold change [3]: -0.045
log2 fold change [4]: -0.026
log2 fold change [5]: -0.081
log2 fold change [6]: -0.023
log2 fold change [7]: -0.01
log2 fold change [8]: 0.059
log2 fold change [9]: 0.016
log2 fold change [10]: 0.001

FAM50A (UniProt Q14320)
Sequence of UniProt Q14320 (Q14320 whole entry, looked up): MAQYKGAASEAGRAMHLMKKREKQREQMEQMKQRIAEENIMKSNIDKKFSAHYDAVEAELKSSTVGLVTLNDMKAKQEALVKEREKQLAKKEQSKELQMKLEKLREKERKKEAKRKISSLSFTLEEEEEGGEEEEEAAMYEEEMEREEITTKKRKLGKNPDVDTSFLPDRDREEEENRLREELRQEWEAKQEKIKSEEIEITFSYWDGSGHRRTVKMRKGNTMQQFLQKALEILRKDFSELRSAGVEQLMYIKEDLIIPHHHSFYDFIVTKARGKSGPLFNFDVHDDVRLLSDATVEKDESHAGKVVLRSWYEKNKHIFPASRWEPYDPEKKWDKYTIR
log2 fold change [1]: -0.019
log2 fold change [2]: -0.008
log2 fold change [3]: 0.026
log2 fold change [4]: -0.025
log2 fold change [5]: -0.003
log2 fold change [6]: -0.026
log2 fold change [7]: 0.039
log2 fold change [8]: -0.025
log2 fold change [9]: 0.022
log2 fold change [10]: 0.056

EIF4A1 (UniProt P60842)
log2 fold change [1]: 0.061
log2 fold change [2]: -0.11
log2 fold change [3]: -0.009
log2 fold change [4]: -0.075
log2 fold change [5]: -0.004
log2 fold change [6]: -0.01
log2 fold change [7]: 0.004
log2 fold change [8]: -0.027
log2 fold change [9]: 0.016
log2 fold change [10]: -0.088

CTNNB1 (UniProt P35222)
log2 fold change [1]: -0.082
log2 fold change [2]: 0.174
log2 fold change [3]: 0.029
log2 fold change [4]: -0.056
log2 fold change [5]: -0.084
log2 fold change [6]: 0.072
log2 fold change [7]: -0.001
log2 fold change [8]: 0.054
log2 fold change [9]: 0
log2 fold change [10]: -0.2

DNAH11 (UniProt Q96DT5)
log2 fold change [1]: 0
log2 fold change [2]: 0.047
log2 fold change [3]: 0.04
log2 fold change [4]: 0.03
log2 fold change [5]: -0.025
log2 fold change [6]: -0.137
log2 fold change [7]: -0.002
log2 fold change [8]: -0.203
log2 fold change [9]: 0.216
log2 fold change [10]: 0.552

EPHX2 (UniProt P34913)
Sequence of UniProt P34913 (P34913 whole entry, looked up): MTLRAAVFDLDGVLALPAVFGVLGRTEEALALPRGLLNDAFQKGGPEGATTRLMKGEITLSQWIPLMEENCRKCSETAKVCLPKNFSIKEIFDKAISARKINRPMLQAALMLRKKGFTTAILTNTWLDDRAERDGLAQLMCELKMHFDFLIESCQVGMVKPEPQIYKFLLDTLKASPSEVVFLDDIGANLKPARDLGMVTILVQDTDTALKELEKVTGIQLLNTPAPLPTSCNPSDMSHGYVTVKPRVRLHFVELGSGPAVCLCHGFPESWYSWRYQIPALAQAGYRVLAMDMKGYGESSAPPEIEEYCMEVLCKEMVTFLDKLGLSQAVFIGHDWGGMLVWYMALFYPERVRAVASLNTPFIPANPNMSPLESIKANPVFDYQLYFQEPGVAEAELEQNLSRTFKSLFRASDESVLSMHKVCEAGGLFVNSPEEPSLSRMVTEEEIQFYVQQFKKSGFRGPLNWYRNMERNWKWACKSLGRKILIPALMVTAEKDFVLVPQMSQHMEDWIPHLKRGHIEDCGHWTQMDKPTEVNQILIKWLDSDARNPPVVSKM
log2 fold change [1]: -0.019
log2 fold change [2]: -0.096
log2 fold change [3]: -0.017
log2 fold change [4]: -0.089
log2 fold change [5]: -0.053
log2 fold change [6]: -0.009
log2 fold change [7]: 0
log2 fold change [8]: 0.055
log2 fold change [9]: -0.041
log2 fold change [10]: 0.062

F5 (UniProt P12259)
log2 fold change [1]: -0.032
log2 fold change [2]: -0.05
log2 fold change [3]: -0.051
log2 fold change [4]: 0.613 (active)
log2 fold change [5]: -0.074
log2 fold change [6]: -0.089
log2 fold change [7]: 0.026
log2 fold change [8]: 0.059
log2 fold change [9]: 0.034
log2 fold change [10]: 0.074

DUS3L (UniProt Q96G46)
Sequence of UniProt Q96G46 (Q96G46 whole entry, looked up): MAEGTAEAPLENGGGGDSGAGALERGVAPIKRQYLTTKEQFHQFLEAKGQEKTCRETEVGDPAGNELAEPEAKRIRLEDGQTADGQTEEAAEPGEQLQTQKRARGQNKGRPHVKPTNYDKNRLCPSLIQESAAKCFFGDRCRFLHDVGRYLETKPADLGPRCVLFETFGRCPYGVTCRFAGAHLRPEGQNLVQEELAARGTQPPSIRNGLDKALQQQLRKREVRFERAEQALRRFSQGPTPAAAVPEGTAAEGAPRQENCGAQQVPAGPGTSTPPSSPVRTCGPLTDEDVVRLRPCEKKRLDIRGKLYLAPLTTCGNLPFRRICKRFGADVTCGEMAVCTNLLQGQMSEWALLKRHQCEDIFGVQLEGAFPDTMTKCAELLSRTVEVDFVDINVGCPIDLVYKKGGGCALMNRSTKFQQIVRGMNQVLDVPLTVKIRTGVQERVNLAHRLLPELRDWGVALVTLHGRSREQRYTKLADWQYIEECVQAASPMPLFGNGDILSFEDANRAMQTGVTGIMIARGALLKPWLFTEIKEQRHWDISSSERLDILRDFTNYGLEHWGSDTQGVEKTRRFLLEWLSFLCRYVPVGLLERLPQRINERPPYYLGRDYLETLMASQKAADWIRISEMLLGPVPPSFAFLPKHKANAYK
log2 fold change [1]: 0.069
log2 fold change [2]: 0.018
log2 fold change [3]: 0.001
log2 fold change [4]: 0.011
log2 fold change [5]: -0.071
log2 fold change [6]: 0.01
log2 fold change [7]: 0.02
log2 fold change [8]: 0.035
log2 fold change [9]: -0.037
log2 fold change [10]: -0.181

DHCR7 (UniProt Q9UBM7)
Sequence of UniProt Q9UBM7 (Q9UBM7 whole entry, looked up): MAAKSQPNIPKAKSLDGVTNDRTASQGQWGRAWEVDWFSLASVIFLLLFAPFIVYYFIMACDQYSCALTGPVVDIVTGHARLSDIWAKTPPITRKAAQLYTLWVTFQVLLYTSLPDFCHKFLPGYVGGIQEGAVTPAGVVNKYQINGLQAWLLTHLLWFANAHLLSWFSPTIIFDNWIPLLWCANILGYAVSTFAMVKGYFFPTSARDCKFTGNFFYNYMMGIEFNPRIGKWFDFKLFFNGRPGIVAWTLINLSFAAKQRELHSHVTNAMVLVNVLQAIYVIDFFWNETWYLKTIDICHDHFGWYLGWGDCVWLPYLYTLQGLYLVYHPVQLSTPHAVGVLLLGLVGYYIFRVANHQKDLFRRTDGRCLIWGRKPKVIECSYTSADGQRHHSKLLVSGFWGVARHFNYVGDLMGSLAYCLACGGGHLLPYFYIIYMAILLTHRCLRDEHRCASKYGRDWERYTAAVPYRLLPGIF
log2 fold change [1]: -0.182
log2 fold change [2]: -0.025
log2 fold change [3]: -0.088
log2 fold change [4]: -0.278
log2 fold change [5]: 0.01
log2 fold change [6]: 0.101
log2 fold change [7]: 0.088
log2 fold change [8]: -0.167
log2 fold change [9]: -0.009
log2 fold change [10]: -0.115

EDC4 (UniProt Q6P2E9)
log2 fold change [1]: 0.018
log2 fold change [2]: 0.106
log2 fold change [3]: 0.001
log2 fold change [4]: 0.044
log2 fold change [5]: -0.028
log2 fold change [6]: 0.062
log2 fold change [7]: -0.004
log2 fold change [8]: 0
log2 fold change [9]: 0.007
log2 fold change [10]: 0.006

FAAP100 (UniProt Q0VG06)
Sequence of UniProt Q0VG06 (Q0VG06 whole entry, looked up): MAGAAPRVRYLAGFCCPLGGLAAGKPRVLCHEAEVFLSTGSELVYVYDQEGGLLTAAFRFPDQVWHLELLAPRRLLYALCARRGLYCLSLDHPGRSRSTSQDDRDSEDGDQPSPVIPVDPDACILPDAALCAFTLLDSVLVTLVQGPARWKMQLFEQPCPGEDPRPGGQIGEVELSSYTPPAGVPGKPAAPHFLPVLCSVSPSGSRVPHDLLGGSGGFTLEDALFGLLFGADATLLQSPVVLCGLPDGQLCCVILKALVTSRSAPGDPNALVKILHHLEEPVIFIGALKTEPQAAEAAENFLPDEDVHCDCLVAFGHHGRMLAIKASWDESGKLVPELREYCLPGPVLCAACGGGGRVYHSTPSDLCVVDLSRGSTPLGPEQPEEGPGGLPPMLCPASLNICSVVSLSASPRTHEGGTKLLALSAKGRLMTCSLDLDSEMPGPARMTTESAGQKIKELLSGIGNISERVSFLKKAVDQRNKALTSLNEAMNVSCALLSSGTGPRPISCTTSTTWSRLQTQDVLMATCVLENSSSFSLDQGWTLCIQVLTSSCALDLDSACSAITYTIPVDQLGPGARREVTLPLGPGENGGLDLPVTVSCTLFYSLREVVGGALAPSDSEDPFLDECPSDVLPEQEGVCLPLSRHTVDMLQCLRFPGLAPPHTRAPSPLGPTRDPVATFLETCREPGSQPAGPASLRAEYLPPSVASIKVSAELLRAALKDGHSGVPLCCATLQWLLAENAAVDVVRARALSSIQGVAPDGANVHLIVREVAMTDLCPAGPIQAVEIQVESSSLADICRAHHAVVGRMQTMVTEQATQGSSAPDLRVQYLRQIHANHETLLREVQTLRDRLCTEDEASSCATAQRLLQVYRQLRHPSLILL
log2 fold change [1]: -0.008
log2 fold change [2]: -0.012
log2 fold change [3]: -0.025
log2 fold change [4]: 0.055
log2 fold change [5]: -0.044
log2 fold change [6]: -0.095
log2 fold change [7]: 0.036
log2 fold change [8]: 0.004
log2 fold change [9]: 0.011
log2 fold change [10]: -0.067

DPH5 isoform 5 (UniProt Q9H2P9)
log2 fold change [1]: -0.01
log2 fold change [2]: -0.024
log2 fold change [3]: -0.002
log2 fold change [4]: -0.049
log2 fold change [5]: -0.037
log2 fold change [6]: -0.071
log2 fold change [7]: 0.017
log2 fold change [8]: 0.046
log2 fold change [9]: 0.043
log2 fold change [10]: -0.006

ETNK1 (UniProt Q9HBU6)
log2 fold change [1]: -0.083
log2 fold change [2]: -0.172
log2 fold change [3]: 0.016
log2 fold change [4]: -0.105
log2 fold change [5]: -0.045
log2 fold change [6]: 0.013
log2 fold change [7]: -0.02
log2 fold change [8]: 0.01
log2 fold change [9]: 0.078
log2 fold change [10]: -0.044

CTSA (UniProt P10619)
log2 fold change [1]: 0.01
log2 fold change [2]: -0.111
log2 fold change [3]: -0.024
log2 fold change [4]: 0.015
log2 fold change [5]: 0.029
log2 fold change [6]: 0.023
log2 fold change [7]: 0.1
log2 fold change [8]: 0.065
log2 fold change [9]: 0.045
log2 fold change [10]: 0.038

CUEDC2 (UniProt Q9H467)
log2 fold change [1]: 0.233
log2 fold change [2]: 0.018
log2 fold change [3]: 0
log2 fold change [4]: 0.005
log2 fold change [5]: -0.035
log2 fold change [6]: -0.018
log2 fold change [7]: 0.168
log2 fold change [8]: 0.023
log2 fold change [9]: -0.035
log2 fold change [10]: 0.014

DYRK1A isoform 2 (UniProt Q13627)
log2 fold change [1]: -0.061
log2 fold change [2]: 0.01
log2 fold change [3]: 0.023
log2 fold change [4]: 0
log2 fold change [5]: -0.03
log2 fold change [6]: 0.004
log2 fold change [7]: 0.007
log2 fold change [8]: 0.036
log2 fold change [9]: -0.034
log2 fold change [10]: 0.017

FAM3A (UniProt P98173)
log2 fold change [1]: -0.057
log2 fold change [2]: -0.022
log2 fold change [3]: 0.005
log2 fold change [4]: 0.007
log2 fold change [5]: 0.044
log2 fold change [6]: -0.021
log2 fold change [7]: 0.04
log2 fold change [8]: 0.066
log2 fold change [9]: 0.067
log2 fold change [10]: 0.055

FAM117A (UniProt Q9C073)
log2 fold change [1]: 0.105
log2 fold change [2]: -0.025
log2 fold change [3]: 0.008
log2 fold change [4]: 0.076
log2 fold change [5]: 0
log2 fold change [6]: -0.059
log2 fold change [7]: -0.004
log2 fold change [8]: 0.024
log2 fold change [9]: -0.026
log2 fold change [10]: -0.019

DHX40 (UniProt Q8IX18)
log2 fold change [1]: -0.025
log2 fold change [2]: 0.022
log2 fold change [3]: 0.008
log2 fold change [4]: 0.025
log2 fold change [5]: -0.146
log2 fold change [6]: -0.019
log2 fold change [7]: 0.31
log2 fold change [8]: -0.037
log2 fold change [9]: 0.039
log2 fold change [10]: -0.014

EXOC7 (UniProt Q9UPT5)
log2 fold change [1]: 0.023
log2 fold change [2]: 0.032
log2 fold change [3]: 0.01
log2 fold change [4]: -0.076
log2 fold change [5]: -0.024
log2 fold change [6]: 0.149
log2 fold change [7]: -0.054
log2 fold change [8]: -0.053
log2 fold change [9]: -0.031
log2 fold change [10]: -0.057

CYBA (UniProt P13498)
log2 fold change [1]: -0.06
log2 fold change [2]: -0.189
log2 fold change [3]: -0.067
log2 fold change [4]: 0.017
log2 fold change [5]: -0.044
log2 fold change [6]: -0.171
log2 fold change [7]: -0.007
log2 fold change [8]: 0.067
log2 fold change [9]: -0.034
log2 fold change [10]: -0.047

DNAJC7 (UniProt Q99615)
Sequence of UniProt Q99615 (Q99615 whole entry, looked up): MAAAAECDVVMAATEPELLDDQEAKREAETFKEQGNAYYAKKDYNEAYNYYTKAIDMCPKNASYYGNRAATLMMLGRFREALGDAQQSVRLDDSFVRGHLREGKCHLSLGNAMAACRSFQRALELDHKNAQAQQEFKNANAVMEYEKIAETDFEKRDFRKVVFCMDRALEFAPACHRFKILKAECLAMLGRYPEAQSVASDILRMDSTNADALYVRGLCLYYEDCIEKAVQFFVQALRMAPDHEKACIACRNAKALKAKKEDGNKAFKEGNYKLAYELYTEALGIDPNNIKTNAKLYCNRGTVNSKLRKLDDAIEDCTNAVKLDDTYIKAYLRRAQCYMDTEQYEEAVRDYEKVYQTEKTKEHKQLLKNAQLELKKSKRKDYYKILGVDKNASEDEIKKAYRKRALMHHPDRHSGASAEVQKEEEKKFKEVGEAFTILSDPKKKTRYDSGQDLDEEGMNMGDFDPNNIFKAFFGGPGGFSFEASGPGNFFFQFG
log2 fold change [1]: 0.037
log2 fold change [2]: -0.025
log2 fold change [3]: 0.07
log2 fold change [4]: -0.043
log2 fold change [5]: -0.044
log2 fold change [6]: -0.031
log2 fold change [7]: 0.068
log2 fold change [8]: -0.031
log2 fold change [9]: 0
log2 fold change [10]: 0.014

CYP51A1 (UniProt Q16850)
log2 fold change [1]: -0.035
log2 fold change [2]: 0.217
log2 fold change [3]: -0.11
log2 fold change [4]: 0.099
log2 fold change [5]: -0.025
log2 fold change [6]: -0.005
log2 fold change [7]: 0.009
log2 fold change [8]: -0.105
log2 fold change [9]: 0.401 (active)
log2 fold change [10]: -0.216

DNTTIP2 (UniProt Q5QJE6)
log2 fold change [1]: -0.095
log2 fold change [2]: 0.217
log2 fold change [3]: 0.061
log2 fold change [4]: 0.267
log2 fold change [5]: -0.072
log2 fold change [6]: -0.09
log2 fold change [7]: -0.014
log2 fold change [8]: -0.002
log2 fold change [9]: 0
log2 fold change [10]: 0.008
